Results taken from PubChem BioAssay AID1159580 (chemical genetic matrix, 2015).
Values joined by “and” are separate entries in the source; they are usually repeats but may differ in a detail not shown here. Identical values can stand only once. In all, about 5,500 compounds went through this assay and about 2,000 (36%) were called active. Another 18% or so got no clear call; they are omitted. Cut-off read from the data, not from the text of the source: active = normalized growth mostly below about 0.91 (no sharp cut-off); inconclusive = no clear call, values can overlap the other calls; inactive = mostly above about 0.92. This is one part of the list.

Test: chemical genetic growth profiling, strain panel (AID 1159580);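 note: tested at 20 µM; growth read once vehicle control cultures reached saturation at 30 °C; 1 = growth at the plate median or of vehicle wells; lower values mean less growth of the strain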
Conditions: S. cerevisiae deletion strains, growth OD

Measured: normalized growth

C[C@H]1C(=O)CCC2[C@]3(C)CC[C@@]4(C)C5CC(C)(C)CC[C@]5(C)CC[C@]4(C)C3CC[C@@]21C (stereo partly drawn)
active: locus YBR021W, strain FUR4, stronger effect = lower value 0.713 | locus YDL192W, strain arf1, stronger effect = lower value 0.901 | locus YKR001C, strain vps1, stronger effect = lower value 0.876 | locus YNR052C, strain pop2, stronger effect = lower value 0.851
inactive: locus YAL021C, strain ccr4, stronger effect = lower value 0.979 | locus YAL026C, strain drs2, stronger effect = lower value 1.02 | locus YAL030W, strain snc1, stronger effect = lower value 1 | locus YBL061C, strain skt5, stronger effect = lower value 1 | locus YBR009C, strain hhf1, stronger effect = lower value 1.02 | locus YBR023C, strain chs3, stronger effect = lower value 1 | locus YBR171W, strain sec66, stronger effect = lower value 1 | locus YBR229C, strain ROT2, stronger effect = lower value 1.02 | locus YBR231C, strain swc5, stronger effect = lower value 0.997 | locus YBR279W, strain paf1, stronger effect = lower value 1.01 | locus YCL011C, strain gbp2, stronger effect = lower value 1.01 | locus YCL016C, strain dcc1, stronger effect = lower value 1 | locus YCL029C, strain bik1, stronger effect = lower value 0.968 | locus YCL061C, strain MRC1, stronger effect = lower value 1.01 | locus YCL069W, strain vba3, stronger effect = lower value 1.01 | locus YCR088W, strain abp1, stronger effect = lower value 1.01 | locus YDL005C, strain med2, stronger effect = lower value 0.995 | locus YDL035C, strain GPR1, stronger effect = lower value 0.983 | locus YDL040C, strain nat1, stronger effect = lower value 1.01 | locus YDL074C, strain BRE1, stronger effect = lower value 0.955 | locus YDL101C, strain DUN1, stronger effect = lower value 1.02 | locus YDL134C, strain PPH21, stronger effect = lower value 0.97 | locus YDL185W, strain tfp1, stronger effect = lower value 1.02 | locus YDR001C, strain nth1, stronger effect = lower value 1 | locus YDR069C, strain doa4, stronger effect = lower value 0.992 | locus YDR101C, strain arx1, stronger effect = lower value 0.981 | locus YDR137W, strain rgp1, stronger effect = lower value 0.987 | locus YDR159W, strain sac3, stronger effect = lower value 0.981 | locus YDR162C, strain NBP2, stronger effect = lower value 0.857 | locus YDR195W, strain ref2 0.966 | locus YDR297W, strain sur2, stronger effect = lower value 0.996 | locus YDR318W, strain mcm21, stronger effect = lower value 0.991 | locus YDR334W, strain swr1, stronger effect = lower value 1 | locus YDR335W, strain msn5, stronger effect = lower value 1.02 | locus YDR388W, stronger effect = lower value 1 | locus YDR392W, strain spt3, stronger effect = lower value 0.934 | locus YDR502C, strain sam2, stronger effect = lower value 0.97 | locus YEL003W, strain gim4, stronger effect = lower value 1.01 | locus YEL037C, strain rad23, stronger effect = lower value 0.999 | locus YEL061C, strain CIN8 (second series), stronger effect = lower value 1.01 | locus YEL061C, strain CIN8, stronger effect = lower value 1.02 | locus YER015W, strain faa2, stronger effect = lower value 1.01 | locus YER016W, strain bim1, stronger effect = lower value 0.994 | locus YER110C, stronger effect = lower value 1.01 | locus YER111C, strain swi4, stronger effect = lower value 0.998 | locus YER155C, strain BEM2 (second series), stronger effect = lower value 0.995 | locus YER155C, strain BEM2, stronger effect = lower value 1.03 | locus YER167W, strain BCK2, stronger effect = lower value 0.98 | locus YFR010W, strain ubp6, stronger effect = lower value 1.01 | locus YGL078C, strain dbp3, stronger effect = lower value 1.04 | locus YGL086W, strain mad1, stronger effect = lower value 0.974 | locus YGL167C, strain pmr1, stronger effect = lower value 1 | locus YGL173C, strain kem1, stronger effect = lower value 1.01 | locus YGL227W, strain vid30, stronger effect = lower value 1 | locus YGL240W, strain doc1, stronger effect = lower value 0.978 | locus YGL248W, strain PDE1, stronger effect = lower value 0.978 | locus YGL253W, strain hxk2, stronger effect = lower value 1.03 | locus YGR135W, strain pre9, stronger effect = lower value 1.01 | locus YGR252W, strain gcn5, stronger effect = lower value 0.902 | locus YHR013C, strain ard1, stronger effect = lower value 1.01 | locus YHR027C, strain rpn1, stronger effect = lower value 1.01 | locus YHR030C, strain SLT2, stronger effect = lower value 1.04 | locus YHR079C, strain IRE1 (second series), stronger effect = lower value 1.02 | locus YHR079C, strain IRE1, stronger effect = lower value 1.04 | locus YHR094C, strain hxt1, stronger effect = lower value 1.01 | locus YHR129C, strain ARP1, stronger effect = lower value 1 | locus YHR142W, strain chs7, stronger effect = lower value 1.03 | locus YHR200W, strain rpn10, stronger effect = lower value 0.951 | locus YIL066C, strain RNR3, stronger effect = lower value 0.969 | locus YIL073C, strain SPO22, stronger effect = lower value 1.02 | locus YIL125W, strain kgd1, stronger effect = lower value 1 | locus YIR030C, strain dcg1, stronger effect = lower value 1.02 | locus YJL092W, strain hpr5, stronger effect = lower value 1.01 | locus YJL095W, strain BCK1 (second series), stronger effect = lower value 0.999 | locus YJL095W, strain BCK1, stronger effect = lower value 0.936 and 1.01 | locus YJL115W, strain asf1, stronger effect = lower value 1 | locus YJL129C, strain trk1, stronger effect = lower value 1.01 | locus YJL134W, strain LCB3, stronger effect = lower value 1.03 | locus YJL154C, strain vps35, stronger effect = lower value 1 | locus YJL164C, strain tpk1, stronger effect = lower value 1.01 | locus YJL166W, strain qcr8, stronger effect = lower value 1 | locus YJL168C, strain set2, stronger effect = lower value 1.02 | locus YJL187C, strain SWE1 (second series), stronger effect = lower value 0.995 | locus YJL187C, strain SWE1, stronger effect = lower value 1 | locus YJR043C, strain POL32, stronger effect = lower value 0.949 | locus YJR066W, strain TOR1, stronger effect = lower value 0.984 | locus YKL009W, strain mrt4, stronger effect = lower value 1.03 | locus YKL068W, stronger effect = lower value 1.02 | locus YKL085W, strain MDH1 (second series), stronger effect = lower value 1.01 | locus YKL085W, strain MDH1, stronger effect = lower value 1.01 | locus YKL160W, strain elf1, stronger effect = lower value 1.01 | locus YKL190W, strain CNB1, stronger effect = lower value 1.02 | locus YKR026C, strain gcn3, stronger effect = lower value 0.999 | locus YKR091W, strain srl3, stronger effect = lower value 1.01 | locus YLL001W, strain dnm1, stronger effect = lower value 1 | locus YLL026W, stronger effect = lower value 1 | locus YLL041C, strain sdh2, stronger effect = lower value 1.01 | locus YLR027C, strain aat2, stronger effect = lower value 1 | locus YLR039C, strain RIC1, stronger effect = lower value 0.738 | locus YLR058C, strain SHM2, stronger effect = lower value 0.994 | locus YLR102C, strain apc9, stronger effect = lower value 1.02 | locus YLR113W, strain HOG1, stronger effect = lower value 0.965 | locus YLR221C, strain rsa3, stronger effect = lower value 0.995 | locus YLR258W, strain gsy2, stronger effect = lower value 1 | locus YLR262C, strain YPT6 (second series), stronger effect = lower value 1.01 | locus YLR268W, strain sec22, stronger effect = lower value 0.985 | locus YLR320W, strain mms22, stronger effect = lower value 1.01 | locus YLR342W, strain FKS1 (second series), stronger effect = lower value 0.992 | locus YLR342W, strain FKS1, stronger effect = lower value 1 | locus YLR357W, strain rsc2, stronger effect = lower value 0.977 | locus YLR370C, strain arc18, stronger effect = lower value 1.02 | locus YLR371W, strain rom2, stronger effect = lower value 1 | locus YLR384C, strain iki3, stronger effect = lower value 0.978 | locus YLR418C, strain cdc73, stronger effect = lower value 0.876 | locus YML016C, strain PPZ1, stronger effect = lower value 1.01 | locus YML032C, strain rad52, stronger effect = lower value 0.953 | locus YML120C, strain ndi1, stronger effect = lower value 0.998 | locus YML124C, strain tub3, stronger effect = lower value 1.02 | locus YMR058W, strain fet3, stronger effect = lower value 1.02 | locus YMR078C, strain ctf18, stronger effect = lower value 1.01 | locus YMR125W, strain sto1, stronger effect = lower value 0.995 | locus YMR129W, stronger effect = lower value 0.996 | locus YMR205C, strain PFK2, stronger effect = lower value 1.02 | locus YMR223W, strain ubp8, stronger effect = lower value 0.994 | locus YMR231W, strain pep5, stronger effect = lower value 0.996 | locus YMR263W, strain SAP30, stronger effect = lower value 1.02 | locus YMR307W, strain GAS1, stronger effect = lower value 1.04 | locus YNL067W, strain RPL9B, stronger effect = lower value 1.02 | locus YNL071W, strain lat1, stronger effect = lower value 1.01 | locus YNL153C, strain GIM3, stronger effect = lower value 1.01 | locus YNL183C, strain NPR1, stronger effect = lower value 0.981 | locus YNL209W, strain ssb2, stronger effect = lower value 1.02 | locus YNL233W, strain BNI4, stronger effect = lower value 1.01 | locus YNL248C, strain rpa49, stronger effect = lower value 0.919 | locus YNL250W, strain rad50, stronger effect = lower value 1.03 | locus YNL271C, strain bni1, stronger effect = lower value 1.01 | locus YNL298W, strain CLA4, stronger effect = lower value 0.993 | locus YNL307C, strain MCK1, stronger effect = lower value 0.984 | locus YNL322C, strain KRE1 (second series), stronger effect = lower value 0.985 | locus YNR049C, strain mso1, stronger effect = lower value 0.994 | locus YOL006C, strain TOP1, stronger effect = lower value 0.757 | locus YOL012C, strain htz1 1.29 | locus YOL147C, strain pex11, stronger effect = lower value 0.987 | locus YOR001W, strain rrp6, stronger effect = lower value 0.98 | locus YOR061W, strain CKA2, stronger effect = lower value 0.985 | locus YOR069W, strain VPS5, stronger effect = lower value 1.01 | locus YOR070C, strain gyp1, stronger effect = lower value 0.996 | locus YOR080W, strain dia2, stronger effect = lower value 1 | locus YOR083W, strain WHI5, stronger effect = lower value 1.01 | locus YOR106W, strain vam3, stronger effect = lower value 1.02 | locus YOR136W, strain idh2, stronger effect = lower value 0.994 | locus YOR144C, strain elg1, stronger effect = lower value 1 | locus YOR184W, strain ser1, stronger effect = lower value 0.967 | locus YOR231W, strain MKK1, stronger effect = lower value 0.985 | locus YOR265W, strain rbl2, stronger effect = lower value 0.993 | locus YOR270C, strain vph1, stronger effect = lower value 1.05 | locus YOR290C, strain snf2, stronger effect = lower value 0.991 | locus YOR316C, strain cot1, stronger effect = lower value 1.01 | locus YPL051W, strain arl3, stronger effect = lower value 0.999 | locus YPL055C, strain LGE1, stronger effect = lower value 0.938 | locus YPL078C, strain atp4, stronger effect = lower value 1.03 | locus YPL106C, strain sse1, stronger effect = lower value 0.989 | locus YPL240C, strain hsp82, stronger effect = lower value 0.997 | locus YPL256C, strain CLN2, stronger effect = lower value 1.05 | locus YPR119W, strain clb2, stronger effect = lower value 1.02 | locus YPR141C, strain kar3, stronger effect = lower value 1.02 | locus YPR163C, strain tif3, stronger effect = lower value 0.993 | locus YPR167C, strain met16, stronger effect = lower value 1.01 | strain wtn01, stronger effect = lower value 0.948
